According to the supplement of paper PMC3334620:
The full ranking holds about 33,000 sequences; the median of “E-score (-0.5 to 0.5)” is about -0.054, and the highest 2% start at about 0.39. The list comes from a sample in which the highest values are over-represented; it also holds similar and randomly drawn sequences.

The sequences below were run against Ylr278c (UniProt Q05854) (assay: PBM E-score (8-mer binding enrichment) (E-score (-0.5 to 0.5)); higher = stronger / more preferred TF binding). Conditions: protein concentration: 200 nM; construct: GST-DNA-binding domain.
Chain of UniProt Q05854 (Q05854 whole entry, the tested form may be a part): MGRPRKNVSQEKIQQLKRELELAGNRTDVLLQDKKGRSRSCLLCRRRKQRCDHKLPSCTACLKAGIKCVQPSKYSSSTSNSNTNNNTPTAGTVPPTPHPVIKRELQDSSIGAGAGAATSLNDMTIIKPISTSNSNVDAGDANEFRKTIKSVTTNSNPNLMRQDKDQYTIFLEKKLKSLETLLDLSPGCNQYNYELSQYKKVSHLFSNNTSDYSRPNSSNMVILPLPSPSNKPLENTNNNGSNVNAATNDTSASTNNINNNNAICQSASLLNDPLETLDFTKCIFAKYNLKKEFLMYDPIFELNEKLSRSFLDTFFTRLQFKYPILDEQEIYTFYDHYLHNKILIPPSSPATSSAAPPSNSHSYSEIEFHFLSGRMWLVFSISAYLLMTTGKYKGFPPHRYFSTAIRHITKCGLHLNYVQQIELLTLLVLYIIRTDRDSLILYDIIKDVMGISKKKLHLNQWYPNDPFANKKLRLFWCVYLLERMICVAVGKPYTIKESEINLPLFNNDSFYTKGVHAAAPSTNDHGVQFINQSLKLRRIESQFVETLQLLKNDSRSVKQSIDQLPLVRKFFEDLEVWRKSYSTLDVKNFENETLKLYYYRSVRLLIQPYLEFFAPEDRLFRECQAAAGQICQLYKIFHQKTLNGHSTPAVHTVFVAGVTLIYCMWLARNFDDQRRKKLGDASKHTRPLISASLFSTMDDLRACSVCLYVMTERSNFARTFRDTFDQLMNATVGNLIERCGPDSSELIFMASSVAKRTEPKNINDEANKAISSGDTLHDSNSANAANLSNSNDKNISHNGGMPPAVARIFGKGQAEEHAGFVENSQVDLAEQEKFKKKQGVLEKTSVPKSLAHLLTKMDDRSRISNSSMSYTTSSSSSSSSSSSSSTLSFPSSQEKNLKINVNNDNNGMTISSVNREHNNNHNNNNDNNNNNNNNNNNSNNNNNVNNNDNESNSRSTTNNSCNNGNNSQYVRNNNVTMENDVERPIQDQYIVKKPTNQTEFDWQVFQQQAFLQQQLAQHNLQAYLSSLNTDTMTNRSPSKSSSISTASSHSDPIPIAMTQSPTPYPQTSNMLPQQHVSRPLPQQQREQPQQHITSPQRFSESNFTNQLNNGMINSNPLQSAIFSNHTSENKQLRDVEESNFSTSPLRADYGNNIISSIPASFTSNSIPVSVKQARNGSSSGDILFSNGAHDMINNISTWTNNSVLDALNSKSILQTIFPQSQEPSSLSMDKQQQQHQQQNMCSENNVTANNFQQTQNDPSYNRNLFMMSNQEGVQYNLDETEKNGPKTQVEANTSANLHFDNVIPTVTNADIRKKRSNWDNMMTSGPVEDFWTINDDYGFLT
Experimental: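 Universal 'all 10-mer' protein binding microarrays (Agilent AMADID 015681) probed with GST-tagged S. cerevisiae TFs (full-length or DBD) made by in vitro transcription/translation (PURExpress), about 100-200 nM. Bound TF was detected with fluorescent anti-GST. Each ungapped 8-mer (which stands for itself and its reverse complement) is scored by the PBM enrichment score (E-score), a modified Wilcoxon-Mann-Whitney statistic from -0.5 to +0.5, computed with the Universal PBM Analysis Suite. Scale: above 0.35 generally sequence-specific binding.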

| Sequence | PBM E-score |
| --- | --- |
| CAGTCCGC | 0.202 |
| CCGCGGGC | 0.367 |
| CCGCGCCC | 0.191 |
| CGATTCCG | 0.396 |
| AGTCGGGG | 0.282 |
| GCCCCGAC | 0.278 |
| ACCCCGAG | 0.319 |
| AATTCCTG | 0.0336 |
| AATTCGGC | 0.157 |
| GGCCGGGA | 0.325 |
| AGTCCAAG | -0.236 |
| CTCGGCGA | 0.354 |
| TAGTTTCA | -0.0254 |
| GATCCGCC | 0.276 |
| ACCGCGGT | 0.178 |
| ACAGTCAT | -0.24 |
| ATTGGAAC | -0.0837 |
| ATCTCCCG | 0.301 |
| ATCCCGCC | 0.297 |
| GCCCCGGC | 0.259 |
| AATGAACG | -0.131 |
| TCTCCTAA | -0.144 |
| AGGAGGCC | -0.164 |
| CGGAGGCC | 0.42 |
| ATCAGGAG | -0.02 |

| Sequence | PBM E-score |
| --- | --- |
| CTCCGGAG | 0.481 |
| GGTTAGAA | -0.15 |
| ACGAGGAA | -0.0559 |
| AGAAGGCC | 0.0969 |
| ACTTGACG | -0.135 |
| GCTTTTGA | -0.0305 |
| CGAGTTAC | -0.00574 |
| AATCCCGT | 0.346 |
| ATCCGAAT | 0.395 |
| CTGGAGTC | -0.0908 |
| CACTAAAG | -0.169 |
| GCTTGTTA | 0.0864 |
| GCCAGTTA | -0.0644 |
| CCCCTTAG | 0.0521 |
| CATCCGAC | 0.289 |
| CTGCGACA | 0.094 |
| AGCCGGCA | 0.33 |
| TACGGAGA | 0.386 |
| ATCTAGTC | 0.0095 |
| CGGAATAA | 0.433 |
| ACTACTAG | -0.0129 |
| ATGCTCCC | -0.0848 |
| ACCCGGGC | 0.273 |
| AGCCGGAG | 0.455 |
| CGGACATA | 0.454 |

| Sequence | PBM E-score |
| --- | --- |
| CGACTGTA | -0.139 |
| AATCCGAA | 0.39 |
| CACCTCCC | -0.129 |
| AATCCGTG | 0.26 |
| CACCGGGA | 0.352 |
| GATCCGAA | 0.33 |
| AGTGAGGA | -0.255 |
| GGTCCGGA | 0.446 |
| TAGGGACA | -0.0143 |
| GAATCGCA | -0.0817 |
| AATCCCGA | 0.42 |
| TAAGTATA | -0.0135 |
| AATCCGGA | 0.466 |
| ATTCCGTC | 0.362 |
| ACTCGGAG | 0.428 |
| GTCTCGGA | 0.385 |
| TGGAGGAA | -0.131 |
| ATCCGGCG | 0.432 |
| TAGCTAGA | -0.285 |
| CCTCCGCA | 0.359 |
| CTAGCGGC | 0.0333 |
| GATTCTAC | 0.107 |
| AATCTCCG | 0.484 |
| AAAGTCCG | 0.482 |
| ACGCCGGG | 0.365 |

| Sequence | PBM E-score |
| --- | --- |
| AATATCGC | 0.125 |
| ATCTGTGC | -0.167 |
| AAGCCACG | -0.0652 |
| TACCAGGA | -0.0496 |
| CCGCTCCA | 0.064 |
| GCCCTCAC | -0.226 |
| CCGGGGAC | 0.242 |
| GAGTGACA | -0.00079 |
| CAGTCGGA | 0.357 |
| CAGTGATC | -0.0716 |
| ACGCCGAC | 0.343 |
| CACGTCAA | -0.202 |
| ACCGCCGG | 0.403 |
| ACCGATAA | 0.269 |
| CCGACGGA | 0.425 |
| ATCCGTAC | 0.112 |
| AAGTCGCT | -0.163 |
| AGTCAGCG | 0.0403 |
| CAAGGAGA | -0.105 |
| CGGAATTA | 0.466 |
| TGCCGTAA | -0.0603 |
| ATACGGAT | 0.256 |
| CCGTCTCA | 0.0735 |
| CGTCGGTC | 0.215 |
| GTGTACGA | -0.00044 |

| Sequence | PBM E-score |
| --- | --- |
| CCTGATAC | -0.0837 |
| TGTCCGAA | 0.407 |
| CGGAACTA | 0.422 |
| ACCTTCTA | -0.186 |
| ACCGGAAT | 0.389 |
| CCTCCGTC | 0.351 |
| TCGGAAAA | 0.426 |
| GTCGGAAC | 0.413 |
| CAGGGCCG | 0.181 |
| ACGGAGGC | 0.302 |
| ATCGGTGG | 0.13 |
| AAATCCGG | 0.474 |
| ACGGAATC | 0.32 |
| ACTCCTCA | -0.21 |
| CTACGGAC | 0.261 |
| ACCCGGTA | 0.161 |
| ATAGCGAA | -0.144 |
| CAAGATCC | 0.167 |
| AGTCGGAA | 0.408 |
| AAGAAAGA | -0.0469 |
| AGGTCCGC | 0.333 |
| ATAACCTA | -0.148 |
| AAAGCCGT | 0.137 |
| AGCGGAAT | 0.385 |
| CTCCGAAC | 0.457 |

| Sequence | PBM E-score |
| --- | --- |
| AGCCGGAT | 0.404 |
| ACTAGTGG | -0.0388 |
| TAGCCGGA | 0.42 |
| GCTCCATA | -0.175 |
| ACTGCCCT | -0.112 |
| AATGCCGT | 0.381 |
| ACGGCCGG | 0.33 |
| AGCCGCAT | 0.105 |
| AGCCGGCC | 0.324 |
| GCGATGCC | 0.0401 |
| GTGGCCCA | -0.196 |
| CGTCAGAA | -0.25 |
| GCTCGTTA | -0.188 |
| CAAGTCCC | -0.108 |
| AGGAGATC | 0.0493 |
| CAGGTCCG | 0.353 |
| CCTTTGAC | -0.121 |
| CTCGGTGC | 0.0178 |
| AAACTCCT | 0.23 |
| CTGAGGAC | 0.0445 |
| AAATCAAC | -0.111 |
| ACTCCATC | 0.275 |
| ACATTCAA | 0.0683 |
| ATCGGCGG | 0.42 |
| GGACCAAA | 0.187 |

| Sequence | PBM E-score |
| --- | --- |
| TCCCTGAA | -0.217 |
| CGGTCCGC | 0.38 |
| AGAGCTGC | -0.0659 |
| ACTCCTTA | -0.0802 |
| CCGCCTCC | 0.283 |
| AACTCTTC | -0.204 |
| CGGATATC | 0.366 |
| GCGGACCC | 0.354 |
| AATTCGGA | 0.449 |
| CTTCCGCA | 0.198 |
| CCGGGGTA | 0.408 |
| CTTCGGCA | 0.274 |
| AATGGGTG | -0.0286 |
| CAGAATAG | -0.179 |
| AAGCAAAT | -0.19 |
| CATTGCTA | -0.0953 |
| AGACAGTC | -0.129 |
| CCGCGCAG | 0.274 |
| AATTTCCC | 0.114 |
| ACATTCCG | 0.332 |
| AAAACTCC | 0.386 |
| ATCCCGGC | 0.391 |
